Molecules are shown by their SMILES. About 83,000 compounds went through this panel and 20% of them were active in at least one assay; those are over-represented in the sample as a whole.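 Interpretation: 100, growth as untreated; towards 0, rising growth inhibition; 0, no net growth; 0 to -100, cell death. Compounds scoring below 10 were considered active.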 Values without a mark were called inactive. Activity calls are given as the source filed them.

Test systems include NCI-H23 lung; NCI-H226 lung; NCI-H322M lung; HOP-62 NSCLC; NCI-H460 lung; HOP-92 NSCLC; NCI-H522 lung; A549/ATCC NSCLC; 786-0 renal; COLO 205 colon; DU-145 prostate; K-562 leukemia; MALME-3M melanoma; MDA-MB-231 breast; RXF 393 renal; SF-268 CNS; SF-295 CNS; SF-539 CNS; UACC-257 melanoma; M14 melanoma.
Common to all, as to experiment: NCI-60 one-dose screen, 48 h (100 = growth as untreated, 0 = no growth, -100 = all killed)
Settings in all cases: 10 µM unless noted

Take `CCN(CC)CCNc1nc2ccccc2c2c(=O)c3cc(Cl)ccc3sc12`: the growth in the test on NCI-H23 lung is 79.7%; in the test with NCI-H226 lung, 91.7%; in the test on NCI-H322M lung, 87.5%; in the test on HOP-62 NSCLC it was 76.7%; in the test with NCI-H460 lung, 8.93% (active); with HOP-92 NSCLC, 28.6%. In addition, the growth in the test with NCI-H522 lung is 63.9%; in the test on A549/ATCC NSCLC, 52.3%; in the test on 786-0 renal it was 74.5%; with COLO 205 colon it was 64.2%; with DU-145 prostate, 43%; in the test on K-562 leukemia, -25.5% (active). Also, the growth in the test with MALME-3M melanoma was 88.4%; with MDA-MB-231 breast, -2.23% (active); in the test on RXF 393 renal, 79.1%; with SF-268 CNS, 62.1%; in the test on SF-295 CNS, 29.2%; in the test on SF-539 CNS it was 67.2%. Also, the growth with UACC-257 melanoma is 93.2%; in the test on M14 melanoma, 31%.

For `CN1CCN(c2ccc(-c3ccc4ncc(C#N)c(Nc5ccc(F)c(Cl)c5)c4c3)cc2)CC1`, the growth with NCI-H23 lung was 77.4%; in the test with NCI-H226 lung, 86.8%; in the test with NCI-H322M lung, 19.7%; with HOP-62 NSCLC it was 65.9%; with NCI-H460 lung, 27%; with HOP-92 NSCLC, 63.5%. Moreover, the growth with NCI-H522 lung was 33.3%; with A549/ATCC NSCLC, 45.6%; in the test with 786-0 renal, 45.4%; with COLO 205 colon, 47.5%; with DU-145 prostate, 29.1%; in the test on K-562 leukemia it was 0.404% (active). For the same compound, the growth is -63.5% (active) in the test with MALME-3M melanoma; 76.8% in the test on MDA-MB-231 breast; 27.3% in the test with RXF 393 renal; 50.8% in the test with SF-268 CNS; 69.6% in the test on SF-295 CNS; 54.3% in the test with SF-539 CNS. Besides, the figures for the growth in the test with UACC-257 melanoma and with M14 melanoma were -0.414% (active) and -33.5% (active), respectively.

Take `CCCCCCNC(=O)Oc1ccc(/C(=C(\C)c2ccc(OC)cc2)c2ccc(OCCN3CCCCC3)cc2)cc1`: the growth is 64.6% in the test on NCI-H23 lung; 95.6% in the test on NCI-H226 lung; 90.3% with NCI-H322M lung; 72% with HOP-62 NSCLC; 52.7% in the test on NCI-H460 lung; 67.6% in the test on HOP-92 NSCLC. For the same compound, the growth was 72.7% in the test with NCI-H522 lung; 61.7% in the test with A549/ATCC NSCLC; 41.7% in the test on 786-0 renal; 16.3% in the test with COLO 205 colon; 79.7% in the test on DU-145 prostate; 6.45% (active) with K-562 leukemia. In addition, the growth with MALME-3M melanoma is 34.8%; in the test on MDA-MB-231 breast, 73.6%; with RXF 393 renal, 47.2%; in the test with SF-268 CNS, 71.8%; with SF-295 CNS, 33.3%; in the test with SF-539 CNS, 27.1%. For the same compound, the growth in the test on UACC-257 melanoma was -1.88% (active); in the test on M14 melanoma it was -37% (active).

Regarding `COc1cc(C(=O)N2N=C(c3ccc(S(C)(=O)=O)cc3)CC2c2ccco2)cc(OC)c1OC` (stereo not given), the growth in the test on NCI-H23 lung is 76.9%; with NCI-H226 lung, 77.4%; in the test on NCI-H322M lung it was 95%; in the test on HOP-62 NSCLC it was 67.3%; with NCI-H460 lung it was 58.2%; in the test with HOP-92 NSCLC, 39.8%. Moreover, the growth with NCI-H522 lung was 11.9%; in the test with A549/ATCC NSCLC it was 58.2%; in the test on 786-0 renal, 75.1%; in the test on COLO 205 colon it was 69.8%; with DU-145 prostate, 82.5%; in the test on K-562 leukemia, 73.2%. Further, the growth in the test with MALME-3M melanoma is 61.7%; in the test with MDA-MB-231 breast, 66.4%; with RXF 393 renal it was 66.4%; in the test on SF-268 CNS it was 87.6%; in the test with SF-295 CNS it was 42.9%; in the test with SF-539 CNS it was 79.1%. Besides, the growth is 80.6% in the test with UACC-257 melanoma and 65.2% in the test with M14 melanoma.

Take `CCCCCCn1c(-c2ccc(C(=O)O/N=C(\N)c3ccc4ccccc4c3)cc2)nc(-c2ccccc2)c1-c1ccccc1`: the growth is 44.3% in the test with NCI-H23 lung; 80.3% with NCI-H226 lung; 83.6% with NCI-H322M lung; 81.7% in the test with HOP-62 NSCLC; 58.5% in the test on NCI-H460 lung; 16% in the test with HOP-92 NSCLC. Besides, the growth is 47.9% in the test with NCI-H522 lung; -33.5% (active) in the test with A549/ATCC NSCLC; 4.48% (active) in the test on 786-0 renal; 77.2% in the test with COLO 205 colon; 53.9% in the test with DU-145 prostate; -8.77% (active) in the test with K-562 leukemia. Besides, the growth in the test on MALME-3M melanoma was 71.5%; in the test on MDA-MB-231 breast, 64.4%; with RXF 393 renal it was 35.1%; with SF-268 CNS, 51.3%; in the test with SF-295 CNS it was 70.1%; with SF-539 CNS, 48.8%. The values for the growth in the test on UACC-257 melanoma and with M14 melanoma were 82.2% and 72.7%, respectively.

For `O=C(CCN1C(=O)/C(=C/c2ccc(O)cc2)SC1=S)Nc1ccc(Cl)cc1`, the growth was 91.3% in the test with NCI-H23 lung; 97.8% with NCI-H226 lung; 82.6% in the test on NCI-H322M lung; 84.8% in the test with HOP-62 NSCLC; 102% in the test with NCI-H460 lung; 85.9% in the test on HOP-92 NSCLC. Besides, the growth in the test with NCI-H522 lung was 19.9%; with A549/ATCC NSCLC it was 92.1%; in the test on 786-0 renal, 99.7%; with COLO 205 colon, 120%; in the test on DU-145 prostate, 108%; with K-562 leukemia it was 89.7%. Moreover, the growth was 89.9% in the test on MALME-3M melanoma; 86.3% with MDA-MB-231 breast; 108% in the test with RXF 393 renal; 90.9% in the test with SF-268 CNS; 92.9% in the test on SF-295 CNS; 96.1% with SF-539 CNS. Also, the growth with UACC-257 melanoma was 101%; with M14 melanoma, 100%.

`O=C1CCC(C(=O)NCCNCCNC(=O)C2CCC(=O)N2)N1` (stereo not given): the growth was 106% in the test on NCI-H23 lung; 97.7% with NCI-H226 lung; 104% in the test on NCI-H322M lung; 93.7% in the test with HOP-62 NSCLC; 102% with NCI-H460 lung; 80.6% in the test with HOP-92 NSCLC. For the same compound, the growth in the test on NCI-H522 lung is 72.5%; in the test with A549/ATCC NSCLC it was 88.4%; with 786-0 renal, 101%; in the test on COLO 205 colon, 110%; in the test on DU-145 prostate, 109%; in the test on K-562 leukemia it was 101%. The growth in the test with MALME-3M melanoma was 105%; in the test with MDA-MB-231 breast, 121%; in the test with RXF 393 renal, 101%; in the test on SF-268 CNS, 100%; in the test on SF-295 CNS it was 100%; in the test on SF-539 CNS it was 102%. Further, the figures for the growth in the test on UACC-257 melanoma and in the test on M14 melanoma were 93% and 96.5%, respectively.

Values taken from PubChem BioAssay (NCI).
